Screening data (PubChem)
CYP2C9 inh: blocks human cytochrome P450 2C9; inhibition, % at 5 µM; P11712; AID 777; 96,000 compounds, 20% hits; CYP2C9 Supersomes, luciferin-H conversion, luminescence;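 active means blocking of liver enzyme CYP2C9 beyond about 50% at 5 µM, limit read from the data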
CYP2C9 act: activators of human CYP2C9; recombinant CYP2C9, luciferin-H conversion, luminescence; active compounds read high; factor 1 = untreated enzyme, 0 = blocked; activation factor at 5 µM; AID 1024; 96,000 compounds, 1.4% hits;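 active means activation factor of 2 or more for CYP2C9 at a 5 µM dose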
PLK1 inh: PLK1 (human) kinase inhibition; inhibition, % at 10 µM; 97,000 compounds, 0.53% hits; AID 619; recombinant PLK1 kinase, TR-FRET peptide phosphorylation;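 active means inhibition of 50% or more in the single-concentration screen; inactive means inhibition below 50%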
CYP2C19 activ: activators of human cytochrome P450 2C19 | recombinant CYP2C19, luciferin-H EGE luminescence; active compounds read high; 0 = fully inhibited enzyme, 1 = untreated enzyme | activation factor at 5 µM | P33261 | 96,000 tested, under 10 active;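 active means activation factor of at least 2 at 5 µM in the primary screen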
Target sequence (P33261 whole entry, looked up): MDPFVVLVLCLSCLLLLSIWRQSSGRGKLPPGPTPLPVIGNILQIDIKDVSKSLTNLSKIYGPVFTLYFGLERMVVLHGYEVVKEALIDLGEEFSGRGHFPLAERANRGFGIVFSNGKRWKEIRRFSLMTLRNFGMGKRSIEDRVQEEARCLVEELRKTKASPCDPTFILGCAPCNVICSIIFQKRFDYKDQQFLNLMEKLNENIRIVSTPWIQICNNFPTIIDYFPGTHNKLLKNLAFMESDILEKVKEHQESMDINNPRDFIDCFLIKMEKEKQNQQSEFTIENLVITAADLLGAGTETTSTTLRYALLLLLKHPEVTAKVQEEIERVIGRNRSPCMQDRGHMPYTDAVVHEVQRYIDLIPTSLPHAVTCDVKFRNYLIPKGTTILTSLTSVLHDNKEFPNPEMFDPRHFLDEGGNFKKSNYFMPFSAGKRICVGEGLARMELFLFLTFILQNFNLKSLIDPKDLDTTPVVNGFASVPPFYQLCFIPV
CYP2C19 inhib: human CYP2C19 inhibition. 96,000 compounds, 21% hits. CYP2C19 Supersomes, luciferin-H EGE luminescence, 30 min. inhibition, % at 5 µM. P33261;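 active means CYP2C19 inhibition above a set limit at 5 µM in the primary screen, cut at about 50% in these data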
Plk1 PBD FP: Plk1 (human) PBD binding inhibition; P53350; Plk1 PBD phosphopeptide binding, fluorescence polarization; inhibition, %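 (tested at about 20 µM)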; 97,000 compounds, 0.13% hits; in the data active means inhibition above about 34%, passing the limit was not always enough
Of the large screens only hits and unclear results are named; the others gave an inactive call. Rows were chosen to be rich in hits. Some 28% of all compounds tested hit in one or more screens of this group.

CC(C)(C)OC(=O)N1CCOCCOCCN(C(=O)OC(C)(C)C)CCOCCOCC1	none
Cn1nnnc1SCC(=O)NCc1ccccc1	none (no result: CYP2C9 inh, CYP2C9 act, CYP2C19 activ, CYP2C19 inhib)
Clc1ccc2c(c1)CCc1cccnc1C2=C1CCNCC1	none (no result: CYP2C9 inh, CYP2C9 act, CYP2C19 activ, CYP2C19 inhib)
Cc1ccc(S(=O)(=O)NC2=C(N3CCN(c4ccccc4F)CC3)C(=O)c3ccccc3C2=O)cc1	CYP2C9 inh 61
COc1ccc(-c2cn(/N=C/c3ccc(Cl)cc3Cl)c(N)n2)cc1	CYP2C9 inh 72, PLK1 inh 61, CYP2C19 inhib 74
COC(=O)C(Nc1ccccc1Cl)(c1cc(C)c(O)c(C)c1)C(F)(F)F (stereo not drawn)	CYP2C9 inh 98.7, CYP2C19 inhib 99.7
COc1ccc(Nc2nc(N)nc(CN3CCc4ccccc4C3)n2)cc1	CYP2C9 inh 56
O=S(=O)(c1ccccc1)c1nc(-c2cccs2)oc1NCCCn1ccnc1	CYP2C9 inh 91.7, CYP2C19 inhib 97.6
CCOc1ccccc1NC(=O)CSc1nnc(CNC(=O)c2ccco2)o1	none
O=S(=O)(CCSc1nc2ccccc2o1)Cc1ccccc1	none
Cc1oc(-c2ccc(Cl)cc2)nc1CN1CCC(C(=O)N2CCc3ccccc3C2)CC1	CYP2C19 inhib 90
COc1cc(C(=O)N(Cc2cccc(Cl)c2)C2CCS(=O)(=O)C2)cc(OC)c1OC (stereo not drawn)	none
COc1ccc(OC)c(NC(=O)C2C3CC4OC(=O)C2C4C3)c1 (stereo not drawn)	none (no result: CYP2C9 inh, CYP2C9 act, CYP2C19 activ, CYP2C19 inhib)
O=S(=O)(N1CCCCC1)N1CCCN(S(=O)(=O)N2CCCCC2)CC1	CYP2C9 inh 50
CCOC(=O)c1cccc(NC(=O)CN(c2ccc(OC)cc2)S(=O)(=O)c2c(C)noc2C)c1	CYP2C9 inh 94.5, CYP2C19 inhib 77.2
COC(=O)c1cc(OC)c(OC)cc1NC(=O)CC1CCCCC1	CYP2C9 inh 51
Cc1cccc(NS(=O)(=O)c2ccc(Oc3ccccc3)cc2)n1	CYP2C19 inhib 83
CN(CCNS(=O)(=O)c1ccc2c(c1)oc(=O)n2C)Cc1ccccc1	none (no result: PLK1 inh, Plk1 PBD FP)
CCc1ccc(/C=C/C(=O)c2c(C)cc(C)[nH]c2=O)cc1	CYP2C19 inhib 80
NC(=O)NCc1ccc(Cl)cc1	none
COc1ccccc1CNC(=O)C1CCC(CNc2c(N3CCOCC3)c(=O)c2=O)CC1 (stereo not drawn)	none
COc1ccc(Br)cc1CNC(=O)C1CCN(S(=O)(=O)N2CCCC2)CC1	CYP2C9 act 2.6
C=CCNc1ncnc2c1cnn2-c1ccc(Cl)cc1	none (no result: PLK1 inh, Plk1 PBD FP)
COc1ccc(CCNc2oc(-c3ccccc3OC)nc2C#N)cc1OC	CYP2C9 inh 72, CYP2C19 inhib 98
CCCOC(=O)c1cccc(NC(=O)C(C)(C)C)c1	CYP2C9 inh 59, CYP2C19 inhib 79
Cc1cc(C)n(-c2ccc(C(=O)OCC(=O)Nc3ccc(S(=O)(=O)N4CCCCC4)cc3)cc2)n1	CYP2C9 inh 82, CYP2C19 inhib 68
COC(=O)c1ccc(NC(=O)C(C)Oc2ccccc2)cc1 (stereo not drawn)	CYP2C9 inh 83.6
O=C(NCCc1ccccc1)c1cc(-c2ccc3c(c2)OCO3)on1	none
COc1ccc2c(c1)c(=O)cc(-c1ccccc1)n2C	none (no result: CYP2C9 inh, CYP2C9 act, CYP2C19 activ, CYP2C19 inhib)
Cc1nn(Cc2cccc(C(=O)NC34CC5CC(CC(C5)C3)C4)c2)c(C)c1Br	none (no result: CYP2C9 inh, CYP2C9 act, CYP2C19 activ, CYP2C19 inhib)
O=C1c2ccccc2C(=O)N1CCCc1nc2ccccc2c(=O)n1-c1cccnc1	CYP2C9 inh 63.2
Cc1ccc(C)c2c(SC(C)C(=O)NCc3ccco3)nc(-c3ccccc3)nc12 (stereo not drawn)	none (no result: CYP2C9 inh, CYP2C9 act, CYP2C19 activ, CYP2C19 inhib)
CC1(C)CC(=O)C2=C(C1)OC(N)=C(C#N)[C@@]21C(=O)N(CC(N)=O)c2ccccc21	none
Cc1oc(-c2ccc(Cl)cc2)nc1CN1CCC(C(=O)NCCCN2CCCC2=O)CC1	none
Cc1c(NC(=O)c2ccccc2N(C)S(=O)(=O)c2ccccc2)c(=O)n(-c2ccccc2)n1C	none
COc1ccc(NC(=O)CN2CCN(S(=O)(=O)c3ccc(C(C)C)cc3)CC2)cc1OC	none (no result: PLK1 inh, Plk1 PBD FP)
COc1ccc(CNC(=O)C(c2ccncc2)N(C(=O)Cc2cccs2)c2ccccc2C)cc1 (stereo not drawn)	CYP2C19 inhib 54.3
CCC(OC(=O)C(NC(=O)c1ccccc1)c1ccccc1)C(=O)Nc1cc(C)on1 (stereo not drawn)	none
CCOc1ccc2oc(-c3ccccc3)c(C(=O)N3CCN(CCO)CC3)c2c1	CYP2C9 inh 82
Cc1ccc(C)c(N2CCN(C(=O)CCn3c(=S)[nH]c4cc5c(cc4c3=O)OCO5)CC2)c1	CYP2C9 inh 79
COc1ccc(N2CS(=O)(=O)/C(=C/N(C)C)C2=O)cc1	none
CSc1cccc(NC(=O)Nc2ccc(Cl)cc2)c1	none
CCn1c(SCC(=O)Nc2cc(C)on2)nnc1-c1cccs1	CYP2C19 inhib 83
NCCc1nnc(SCc2ccccc2F)o1	none
CCCCC1CC(/C(C)=N/NC(N)=O)OC1=O (stereo not drawn)	none
CC1CCN(CCNC(=O)C2CCCN(S(=O)(=O)c3cccc4nonc34)C2)CC1 (stereo not drawn)	none
Cc1[nH]c2ccccc2c1CCC(N)=O	CYP2C9 act 3.1, CYP2C19 inhib 53
C=CCn1c(CSc2nc3ccccc3s2)n[nH]c1=S	CYP2C19 inhib 50
CCOc1ccc(NS(=O)(=O)c2ccc3[nH]c(=O)oc3c2)cc1	CYP2C9 inh 87.3, CYP2C19 inhib 88.1
CN(C)CCNC(=O)CN1C(=O)COc2ccc(C(C)(C)C)cc21	none
Cc1onc(-c2ccccc2)c1C(=O)Nc1cccc(OC(C)C)c1	none
CCn1c(=NC(=O)c2ccc(S(=O)(=O)N3CCOCC3)cc2)sc2cccc(OC)c21	none
CC(=O)N1N=C(c2ccncc2)OC12CCCCC2	CYP2C9 inh 55, CYP2C19 inhib 88
COC(=O)c1ccccc1NC(=O)CNc1cc(Cl)ccc1N1CCOCC1	CYP2C9 inh 94, CYP2C19 inhib 84
COCCOC(=O)C1=C(C)N=C2SCCC(=O)N2C1/C=C/c1ccccc1 (stereo not drawn)	CYP2C9 inh 92.9, CYP2C19 inhib 81.1
COc1ccc(OC)c(N(CC(=O)NCc2ccncc2)S(C)(=O)=O)c1	CYP2C9 inh 52, CYP2C19 inhib 78
CC1Cc2ccccc2N1C(=O)CSc1nnc(Cc2ccccc2)n1CCc1ccccc1 (stereo not drawn)	CYP2C9 inh 93.0, CYP2C19 inhib 92.3
COc1cccc(-c2nnc(SCC(=O)N3CCCc4ccccc43)o2)c1	CYP2C19 inhib 95
Cc1ccc(-c2nnc(CSc3nc(C(C)C)nc4sc(C)c(C)c34)o2)cc1	none (no result: CYP2C9 inh, CYP2C9 act, CYP2C19 activ, CYP2C19 inhib)
c1ccc2c(Oc3ccc4c(c3)OCO4)nncc2c1	CYP2C19 inhib 62
Cc1csc2c(C#N)c(=O)c3c(n12)CCC3	none
CCOc1ccc(OCC)c(S(=O)(=O)NCc2ccc3c(c2)OCO3)c1	CYP2C9 inh 92, CYP2C19 inhib 100
Cc1cc(C(=O)NCc2ccccc2Br)no1	CYP2C19 inhib 70
CC(C)C(=O)N1CCN(c2nc(-c3ccccc3)c3c(c2C#N)CCCC3)CC1	CYP2C9 inh 94.5, CYP2C19 inhib 97.5
CCOC(=O)c1cnc(SCC(=O)NCc2cccs2)nc1N	CYP2C9 inh 93, CYP2C19 inhib 80 (no result: PLK1 inh, Plk1 PBD FP)
CN1/C(=C\C(=O)COC(=O)CN2C(=O)C3CC=CCC3C2=O)C(C)(C)c2ccccc21 (stereo not drawn)	none
CCC(C)NC(=O)C1CCN(S(=O)(=O)CC)CC1 (stereo not drawn)	none
